# Measured values from PubChem BioAssay (NCATS).
# Results filed as inconclusive are left out. Where a call stands in place of a potency, no number is given. Activity calls are given as the source filed them. The call rests on the fitted dose curve; in most records, active means well fitted curve in the direction sought with a large enough effect; inconclusive means small, poorly fitted or top-dose-only effect, or another doubt; inactive means no such curve, though single readings can be large; an effect the other way counts as inactive or inconclusive.
# Columns and labels:
# [1] = biological target: Glutathione peroxidase 1 (Homo sapiens) (UniProt P07203); test: Primary qHTS Assay for Inhibitors of Recombinant Selenoprotein Glutathione Peroxidase 1 (GPX1) (AID 1845191); conditions: recombinant GPX1, GR-coupled NADPH fluorescence, 15 min; series mostly up to 48.8 µM; further: nearly all actives have a fitted effect of over 65% in size; further: potency means the concentration at half of the fitted maximal effect
# In short: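 Recombinant GPX1 (10 nM final) was preincubated with compound for 30 min at room temperature, then reacted with 1 mM GSH, 0.5 mM CHP, 0.5 mM NADPH and 100 nM glutathione reductase; NADPH fluorescence (340/450 nm) was read at 0 and 15 min.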
# [2] = biological target: Phospholipid hydroperoxide glutathione peroxidase GPX4 (Homo sapiens) (UniProt P36969); test: Primary qHTS Assay for Inhibitors of Recombinant Selenoprotein Glutathione Peroxidase 4 (GPX4) (AID 1845192); conditions: recombinant GPX4, GR-coupled NADPH fluorescence, 15 min; series mostly up to 50 µM; further: nearly all actives have a fitted effect of over 65% in size
# In short: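 GR-coupled readout: 100 nM GR, 1 mM GSH, 0.5 mM NADPH; NADPH fluorescence (ex 340/em 450 nm) read at t=0 and after 15 min RT. GPX4 200 nM, preincubated 30 min with compound; substrate 0.5 mM CHP.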
# [3] = biological target: Metallo-beta-lactamase type 2 (Klebsiella pneumoniae) (UniProt C7C422); test: qHTS to identify inhibitors of the New Delhi Metallo-beta-lactamase (NDM): assay validation screen against the NCATS LOPAC Collection (AID 1794843); conditions: NDM-1 enzyme, nitrocefin hydrolysis, absorbance 485 nm; series mostly up to 38.4 µM
# In short: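 Absorbance at 485 nm from nitrocefin turnover (50 uM solution added), read at plateau, gives the read-out. Compounds in DMSO were incubated first with 2 nM final NDM-1 in pH 7.0 HEPES buffer containing 1 uM ZnSO4 and 0.01% Tween20.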
# [4] = HepG2 viability counterscreen (readout 2: ATP content) against the NCATS DSHEA and TCM libraries (AID 1794840); conditions: ATP content luminescence; series mostly up to 27.3 µM;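 further: HepG2 cells exposed to substances for about 24 h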
# In short: (§1)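 Readout 1: cellular protease activity, GF-AFC substrate (25 uM final, 30 min, fluorescence 380/510 nm). Readout 2: ATP content by CellTiter-Glo luminescence after 30 min at RT. Both follow ~24 h exposure of HepG2 cells (1,000/well) to substances.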
# [5] = HepG2 viability counterscreen (readout 1: protease activity) against the NCATS DSHEA and TCM libraries (AID 1794841); conditions: qHTS concentration series; series mostly up to 27.3 µM;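 further: cells exposed to compounds for about 24 h before the protease read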
# In short: as §1
# [6] = biological target: Cytochrome P450 3A4 (Homo sapiens) (UniProt P08684); test: qHTS for inhibitors of CYP3A4 against the NCATS DSHEA and TCM libraries (AID 1919971); conditions: recombinant CYP3A4 enzyme activity, luminescence qHTS; series mostly up to 34.1 µM;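 further: inhibition lowers luminescence from luciferin made by CYP3A4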
# In short: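 Light output from converted D-luciferin reports remaining CYP activity. Compounds preincubate with enzyme and substrate for 15 min; NADPH regeneration (1x final) runs the reaction for 30-45 min.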
# Metallo-beta-lactamase type 2 (Klebsiella pneumoniae), sequence (C7C422 whole entry, looked up): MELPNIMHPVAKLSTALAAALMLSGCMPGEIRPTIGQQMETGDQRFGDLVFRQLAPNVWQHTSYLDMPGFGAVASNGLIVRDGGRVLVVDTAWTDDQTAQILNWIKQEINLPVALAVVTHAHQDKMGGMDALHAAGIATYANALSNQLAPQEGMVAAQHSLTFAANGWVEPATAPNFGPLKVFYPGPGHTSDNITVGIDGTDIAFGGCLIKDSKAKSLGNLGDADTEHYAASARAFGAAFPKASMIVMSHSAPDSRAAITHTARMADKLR
# Glutathione peroxidase 1 (Homo sapiens), sequence (P07203 whole entry, looked up): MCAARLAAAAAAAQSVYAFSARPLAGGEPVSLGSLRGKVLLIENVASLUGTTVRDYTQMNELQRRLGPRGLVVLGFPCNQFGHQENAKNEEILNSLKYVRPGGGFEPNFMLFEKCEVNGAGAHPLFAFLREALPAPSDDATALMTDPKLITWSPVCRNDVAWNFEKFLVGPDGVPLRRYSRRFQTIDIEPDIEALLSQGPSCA
# Phospholipid hydroperoxide glutathione peroxidase GPX4 (Homo sapiens), sequence (P36969 whole entry, looked up): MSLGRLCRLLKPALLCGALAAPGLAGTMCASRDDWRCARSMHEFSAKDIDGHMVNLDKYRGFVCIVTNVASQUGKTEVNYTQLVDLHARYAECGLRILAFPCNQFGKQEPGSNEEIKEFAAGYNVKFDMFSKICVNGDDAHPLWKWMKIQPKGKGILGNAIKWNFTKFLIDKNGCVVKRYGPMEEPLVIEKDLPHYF
# Cytochrome P450 3A4 (Homo sapiens), sequence (P08684 whole entry, looked up): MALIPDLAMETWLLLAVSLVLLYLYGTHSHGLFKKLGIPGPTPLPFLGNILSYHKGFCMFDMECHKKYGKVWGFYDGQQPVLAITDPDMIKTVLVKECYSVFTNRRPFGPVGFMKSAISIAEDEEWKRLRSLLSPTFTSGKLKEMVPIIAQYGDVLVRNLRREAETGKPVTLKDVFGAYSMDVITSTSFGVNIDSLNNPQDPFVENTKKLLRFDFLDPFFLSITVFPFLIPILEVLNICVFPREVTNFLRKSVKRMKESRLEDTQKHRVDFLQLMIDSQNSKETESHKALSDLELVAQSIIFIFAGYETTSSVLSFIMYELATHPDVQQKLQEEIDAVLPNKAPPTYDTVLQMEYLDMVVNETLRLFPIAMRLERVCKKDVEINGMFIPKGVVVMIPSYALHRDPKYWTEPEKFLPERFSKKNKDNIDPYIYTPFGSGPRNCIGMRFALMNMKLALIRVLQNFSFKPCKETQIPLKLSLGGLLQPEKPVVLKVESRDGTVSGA
smiles,measurement,setting,value
CCCN(CCc1cccs1)[C@H]1CCc2c(O)cccc2C1,Potency,[1],inactive
same,Potency,[2],inactive
CC(=O)Nc1ccc(CC(=O)O)cc1,Potency,[1],inactive
same,Potency,[2],inactive
Cn1c(=O)c2[nH]c(Br)nc2n(C)c1=O,Potency,[1],inactive
same,Potency,[2],inactive
CC(C)(C)NC[C@H](O)COc1cccc2c1CCCC2=O,Potency,[1],inactive
same,Potency,[2],inactive
CN(C)CCN1C(=O)c2ccccc2N(C)c2ccccc21,Potency,[1],inactive
same,Potency,[2],inactive
Cc1ccccc1OCC(O)CO (stereo not drawn),Potency,[1],inactive
same,Potency,[2],inactive
CCOCCn1c(N2CCCN(C)CC2)nc2ccccc21,Potency,[1],inactive
same,Potency,[2],inactive
CN(C)CCC[C@@]1(c2ccc(F)cc2)OCc2cc(C#N)ccc21,Potency,[1],inactive
NC1CCN(c2nc3c(cc2F)c(=O)c(C(=O)O)cn3-c2ccc(F)cc2F)C1 (stereo not drawn),Potency,[1],inactive
same,Potency,[2],inactive
NC(N)=NCc1cccc(I)c1,outcome,[3],inactive
same,Potency,[1],inactive
same,Potency,[2],inactive
O=C(Oc1cccc2cccnc12)c1ccccc1,Potency,[1],inactive
same,Potency,[2],inactive
COc1cc(C(=O)NCc2ccc(OCCN(C)C)cc2)cc(OC)c1OC,Potency,[1],inactive
same,Potency,[2],inactive
c1ccc(-c2nc[nH]c2-c2ccccc2)cc1,Potency,[1],inactive
same,Potency,[2],inactive
CCOC(=O)[C@H](CCc1ccccc1)N[C@@H](C)C(=O)N1[C@H](C(=O)O)C[C@H]2CCCC[C@@H]21,outcome,[3],inactive
same,Potency,[1],inactive
same,Potency,[2],inactive
C[N+]1(CC2COC(c3ccccc3)(C3CCCCC3)O2)CCCCC1 (stereo not drawn),Potency,[1],inactive
same,Potency,[2],inactive
CN1CCc2cccc3c2[C@H]1Cc1ccc(O)c(O)c1-3,Potency,[1],inactive
same,Potency,[2],inactive
C=C[C@@]1(C)CC(=O)[C@]2(O)[C@@]3(C)[C@@H](O)CCC(C)(C)[C@@H]3[C@H](O)[C@H](OC(C)=O)[C@@]2(C)O1,Potency,[1],inactive
NS(=O)(=O)c1cc2c(cc1Cl)NC(CC1CCCC1)NS2(=O)=O (stereo not drawn),Potency,[1],inactive
OC1C(O)C(O)C(O)C(O)C1O (stereo not drawn),outcome,[4],inactive
same,outcome,[5],inactive
same,Potency,[1],inactive
same,Potency,[2],inactive
same,outcome,[6],inactive
CN=C(N)NCCC[C@H](N)C(=O)O,outcome,[3],inactive
same,Potency,[1],inactive
same,Potency,[2],inactive
C[C@H]1O[C@@H](O[C@H]2CC[C@@]3(C)[C@H](CC[C@@H]4[C@@H]3C[C@@H](O)[C@]3(C)[C@@H](C5=CC(=O)OC5)CC[C@]43O)C2)C[C@H](O)[C@@H]1O[C@H]1C[C@H](O)[C@H](O[C@H]2C[C@H](O)[C@H](O[C@@H]3O[C@H](CO)[C@@H](O)[C@H](O)[C@H]3O)[C@@H](C)O2)[C@@H](C)O1,Potency,[1],inactive
same,Potency,[2],inactive
COc1ccc(C(=O)c2ccccc2)c(O)c1,Potency,[1],inactive
same,Potency,[2],inactive
CC(C)(C)NCC(O)COc1cccc2c1C[C@H](O)[C@H](O)C2 (stereo partly drawn),Potency,[1],inactive
same,Potency,[2],inactive
Nc1nc(Cl)nc2c1ncn2[C@@H]1O[C@H](CO)[C@@H](O)[C@@H]1F,Potency,[1],inactive
same,Potency,[2],inactive
NS(=O)(=O)Cc1noc2ccccc12,Potency,[1],inactive
same,Potency,[2],inactive
Cc1c(-c2ccccc2)oc2c(C(=O)OCCN3CCCCC3)cccc2c1=O,Potency,[1],inactive
same,Potency,[2],inactive
CCO[C@@H]1O[C@H](C(COCc2ccccc2)OCc2ccccc2)[C@H](OCc2ccccc2)[C@H]1O (stereo partly drawn),Potency,[1],inactive
same,Potency,[2],inactive
CC(=O)Nc1ccc(S(=O)(=O)Nc2ccc([N+](=O)[O-])cc2)cc1,Potency,[1],inactive
same,Potency,[2],inactive
CCCCCCCCCCCCCCCC(=O)O,outcome,[4],inactive
same,outcome,[5],inactive
same,outcome,[6],inactive
CCN1CCN(C(=O)N[C@@H](C(=O)N[C@@H]2C(=O)N3C(C(=O)O)=C(CSc4nnnn4C)CS[C@H]23)c2ccc(O)cc2)C(=O)C1=O,Potency,[1],11.4 µM (active)
same,Potency,[2],inactive
CC(C)[C@@H]1CC[C@@H](C)CC1=O,Potency,[1],inactive
same,Potency,[2],inactive
COc1cc([C@H]2Oc3cc([C@H]4Oc5cc(O)cc(O)c5C(=O)[C@@H]4O)ccc3O[C@@H]2CO)ccc1O,Potency,[1],inactive
CCc1oc2ccccc2c1C(=O)c1cc(I)c(O)c(I)c1,Potency,[1],inactive
C#C[C@]1(O)CC[C@H]2[C@@H]3CCC4=CC(=O)CC[C@@H]4[C@H]3CC[C@@]21CC,Potency,[1],inactive
same,Potency,[2],inactive
C#C[C@]1(OC(C)=O)CC[C@H]2[C@@H]3CCC4=C/C(=N/O)CC[C@@H]4[C@H]3CC[C@@]21CC,Potency,[1],inactive
same,Potency,[2],inactive
CC(C)(C)NC[C@H](O)COc1nsnc1N1CCOCC1,outcome,[3],inactive
same,Potency,[1],inactive
same,Potency,[2],inactive
CCC1NC(=O)c2cc(S(N)(=O)=O)c(Cl)cc2N1 (stereo not drawn),Potency,[1],inactive
same,Potency,[2],inactive
CCC(Cc1c(I)cc(I)c(N)c1I)C(=O)O (stereo not drawn),Potency,[1],inactive
same,Potency,[2],inactive
CCCCNc1ccc(C(=O)OCCOCCOCCOCCOCCOCCOCCOCCOCCOC)cc1,Potency,[1],inactive
same,Potency,[2],inactive
CCN[C@@H]1C[C@H](N)[C@@H](OC2OC(CN)=CCC2N)[C@H](O)[C@H]1O[C@H]1OC[C@](C)(O)[C@H](NC)[C@H]1O (stereo partly drawn),outcome,[1],inactive [at 0.4 µM]
same,outcome,[2],inactive [at 0.409 µM]
